Experimental data: PubChem BioAssay (NCATS)
Inconclusive results are not listed. Activity calls are given as the source filed them. Unless noted, the call rests on the fitted dose curve; in most records, active means well fitted curve in the direction sought with a large enough effect; inconclusive means small, poorly fitted or top-dose-only effect, or another doubt; inactive means no such curve, though single readings can be large; an effect the other way counts as inactive or inconclusive.

Legend:
[1] = qHTS assay for cell viability of the p53RE-bla HCT-116 cell line (AID 743292); conditions: p53RE-bla HCT-116 viability, ATP luminescence, 16 h; series mostly up to 95 µM; further: on the % scale 0 is the no-effect control and ±100 the full control effect; nearly all actives have a fitted effect of over 55% in size
In short: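 CellSensor p53RE-bla HCT-116 cells, 4,000/well, preincubated 5 h at 37 C, then exposed to compounds in DMSO for 16 h at 37 C. Viability read as CellTiter-Glo luminescence (intracellular ATP) after 30 min at room temperature.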

[2] = qHTS profiling for inhibitors of Plasmodium falciparum (3D7) proliferation (AID 743322);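 further: infected erythrocytes exposed to compound for 72 h before lysis; 100% = DMSO vehicle wells and 0% = 0.29 µM artemisinin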; conditions: P. falciparum 3D7 proliferation; at 28.7 µM (top of the series) unless noted
In short: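 Erythrocytes infected with P. falciparum (0.3% parasitemia, 2.5% hematocrit) incubated with compounds 72 h at 37 C, 5% CO2. Lysis with saponin/Triton buffer containing SYBR Green I, overnight at room temperature in the dark; DNA fluorescence (485/535 nm) normalised to 0.29 uM artemisinin and DMSO.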

[3] = qHTS profiling for inhibitors of Plasmodium falciparum (DD2) proliferation (AID 743323; call rule not given here); conditions: lower = more inhibition; at 28.7 µM (top of the series) unless noted
In short: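 SYBR Green fluorescence (ex 485, em 535 nm) of lysed cultures gives parasite DNA content; wells normalized to artemisinin (0.29 uM) and DMSO controls. Infected red cells: 0.3% parasitemia, 2.5% hematocrit, 72 h, 37 C.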

[4] = qHTS profiling for inhibitors of Plasmodium falciparum (HB3) proliferation (AID 743324); conditions: Plasmodium falciparum HB3 blood-stage proliferation; at 28.7 µM (top of the series) unless noted;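 further: 100% = DMSO vehicle wells and 0% = artemisinin-treated control wells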
In short: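 P. falciparum HB3 grown in erythrocytes (0.3% parasitemia, 2.5% hematocrit final) with compound for 72 h at 37 C, 5% CO2. Parasite DNA detected by SYBR Green after saponin/triton lysis overnight; normalized to 0.29 uM artemisinin and DMSO.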

| SMILES | Potency [1] | remaining parasite growth % (stronger effect = lower value) [2] | activity, percent of control [3] | remaining proliferation (% of control), lower = more inhibition [4] |
| --- | --- | --- | --- | --- |
| O=C1CN(/N=C/c2ccc([N+](=O)[O-])o2)C(=O)N1 | inactive |  |  |  |
| C=CCc1cccc(/C=N/NC(=O)CN2CCN(Cc3ccccc3)CC2)c1O |  | 16.2% | 11.8% | 9.08% |
| COc1cc(NC(C)CCCN)c2ncccc2c1 (configuration not stated) |  | 4.3% [at 9.63 µM] | 2.77% [at 9.63 µM] | 6.48% [at 9.63 µM] |
